Sampled rows, rich in hits. Any-hit rate of the full collection: about 2.4%.
Pol iota inh – DNA polymerase iota (human) inhibition; Q9UNA4; 1% of 390,000 active; Pol iota fluorescent replication assay, 10 min; Potency, µM (top dose mostly 115 µM), usual class: inhibitors
Target sequence (Q9UNA4 whole entry, looked up): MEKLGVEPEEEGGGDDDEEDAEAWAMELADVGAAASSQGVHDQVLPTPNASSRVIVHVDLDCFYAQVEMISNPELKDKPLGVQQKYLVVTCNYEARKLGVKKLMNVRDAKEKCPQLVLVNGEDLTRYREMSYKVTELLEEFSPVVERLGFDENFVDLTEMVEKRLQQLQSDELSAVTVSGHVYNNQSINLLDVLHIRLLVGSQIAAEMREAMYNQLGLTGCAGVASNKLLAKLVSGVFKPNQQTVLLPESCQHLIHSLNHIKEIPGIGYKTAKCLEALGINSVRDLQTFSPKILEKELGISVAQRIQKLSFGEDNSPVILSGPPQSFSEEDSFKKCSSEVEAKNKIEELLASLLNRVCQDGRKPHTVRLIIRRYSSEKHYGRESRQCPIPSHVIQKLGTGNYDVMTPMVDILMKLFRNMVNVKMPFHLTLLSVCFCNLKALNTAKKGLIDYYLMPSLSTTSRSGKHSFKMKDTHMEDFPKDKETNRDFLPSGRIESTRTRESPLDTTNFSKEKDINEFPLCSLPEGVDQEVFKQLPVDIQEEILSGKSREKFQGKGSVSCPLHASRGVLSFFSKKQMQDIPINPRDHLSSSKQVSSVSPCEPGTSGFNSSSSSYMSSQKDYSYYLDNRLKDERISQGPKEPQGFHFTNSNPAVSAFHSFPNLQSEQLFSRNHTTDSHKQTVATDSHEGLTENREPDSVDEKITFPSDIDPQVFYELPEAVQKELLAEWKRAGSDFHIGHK
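Fluorescent replication assay read twice, at 0 min and 10 min after adding 50 nM (final) substrate. Enzyme (10 nM) and compounds were first incubated 15 min at room temperature; enzyme-free buffer wells were negative controls.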
L3MBTL1 inh – L3MBTL1 (human) inhibition | Q9Y468 | AlphaScreen L3MBTL1–H3K9me1 peptide binding | Potency, µM (highest dose often 57.1 µM), hits mostly inhibitors | 0.66% of 230,000 active | AID 485360; further: nearly all actives have a fitted effect of over 60% in size
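L3MBTL1 (50 nM) pre-complexed 30 min with biotinylated H3(1-15)K9me1 peptide (75 nM), then compounds added for 30 min at room temperature; AlphaScreen streptavidin donor/nickel chelate acceptor beads (10 ug/mL final) read after 30 min dark incubation.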
Pol kappa inh – DNA polymerase kappa (human) inhibition | Q9UBT6 | purified Pol kappa, fluorescent DNA synthesis assay, 10 min | Potency, µM (top dose mostly 107 µM), hits mostly inhibitors | 0.53% of 400,000 active
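First, compounds were pin-transferred onto 10 nM Pol kappa. After 15 min at room temperature, substrate was added to 50 nM final. Fluorescence was then measured kinetically at 0 and 10 min.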
Pol beta inh – inhibitors of human DNA polymerase beta; Potency, µM (series often up to 114 µM), actives largely listed as inhibitors; 1.3% of 340,000 active; Pol beta primer extension/strand displacement, fluorescence kinetic; P06746
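Preincubation: enzyme (10 nM) with compound, 15 min, RT. Reaction: substrate added to 50 nM final. Reads: 0 and 10 min. Analysis: normalized, Hill fit.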
POLH inh – inhibitors of human DNA polymerase eta. Q9Y253. recombinant Pol eta, fluorescent DNA replication assay. Potency, µM (highest dose often 114 µM), hits mostly inhibitors. 1.2% of 390,000 active
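Fluorescent replication assay: 50 nM final substrate added after a 15 min room-temperature compound preincubation with 10 nM enzyme. Signal taken at 0 min and again at 10 min.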
Each line names hits and unclear results; the compound was inactive in the other large screens; ! = not confirmed by another sample. The call rests on the fitted dose curve; in most records, active means well fitted curve in the direction sought with a large enough effect; inconclusive means small, poorly fitted or top-dose-only effect, or another doubt; inactive means no such curve, though single readings can be large; an effect the other way counts as inactive or inconclusive.

CCOc1cc(CNc2ccc(N3CCCCC3)cc2)cc(Br)c1OCC(=O)NC(C)(C)C	L3MBTL1 inh 28µM
O=C1NN(c2cccc(Br)c2)C(=O)/C1=C/c1cccs1	Pol iota inh inconclusive, POLH inh 79µM (no result: L3MBTL1 inh)
CC[C@H](C)N	none (no result: Pol iota inh, L3MBTL1 inh, Pol beta inh, POLH inh)
CCCc1cc(=O)oc2c(C)c(OCC(=O)N3CCC[C@@H]3C(=O)O)ccc12	none
COc1ccc(/C=N/Nc2nn3cnnc3c3ccccc23)cc1	Pol beta inh 1.78µM, POLH inh inconclusive
COC(=O)c1c(C)oc2ccc(N(C(=O)Oc3ccccc3)S(=O)(=O)c3ccc(Cl)c([N+](=O)[O-])c3)cc12	Pol iota inh 44.7µM, L3MBTL1 inh inconclusive, Pol beta inh 22.4µM, POLH inh inconclusive
O=c1[nH]c(CSc2nc3ccccc3s2)nc2ccccc12	none (no result: L3MBTL1 inh)
Cc1cc(-n2nnc3ccccc32)nc2ccccc12	Pol iota inh 89µM
Cc1cc(C)cc(NS(=O)(=O)c2ccc3[nH]cc(C(=O)N(C)Cc4ccccc4)c(=O)c3c2)c1	Pol iota inh inconclusive (no result: L3MBTL1 inh)
CCN(CC)c1ccc(C(=C2C=CC(=[N+](CC)Cc3cccc(S(=O)(=O)[O-])c3)C=C2)c2ccc(N(CC)Cc3cccc(S(=O)(=O)O)c3)cc2)cc1	Pol kappa inh 4.2µM (no result: Pol iota inh, L3MBTL1 inh, Pol beta inh, POLH inh)
O=C(CN1CCN(c2ccccc2F)CC1)c1ccc(O)c(O)c1	Pol iota inh 45µM, Pol kappa inh inconclusive, POLH inh inconclusive (no result: L3MBTL1 inh)
Cc1ccc(-c2cc(C(F)(F)F)n3nc(-c4cccc(Br)c4)cc3n2)cc1	Pol iota inh 89.1µM, Pol kappa inh inconclusive (no result: L3MBTL1 inh)
O=C(Nc1ccccc1)c1nc[nH]c1C(=O)NCCN(CCNC(=O)c1[nH]cnc1C(=O)Nc1ccccc1)CCNC(=O)c1[nH]cnc1C(=O)Nc1ccccc1	Pol iota inh 79µM (no result: Pol beta inh)
CC(=O)N(C(C)=O)N1C(=O)/C(=C/c2ccc(Cl)cc2)SC1=S	Pol iota inh 25µM, Pol beta inh inconclusive, POLH inh 28µM
O=C(/C=C/c1ccco1)NC(=S)Nc1ccc(Cl)cn1	Pol iota inh inconclusive, Pol beta inh 35µM, POLH inh inconclusive (no result: L3MBTL1 inh)
CCS(=O)(=O)Nc1cccc(-c2cn3c(n2)SCC3)c1	none (no result: L3MBTL1 inh)
COc1ccc(NC(=O)N(C)C[C@@H]2OCc3cnnn3CCCC(=O)N([C@H](C)CO)C[C@@H]2C)cc1	none (no result: Pol iota inh, L3MBTL1 inh, Pol kappa inh, Pol beta inh)
Cc1nn(Cc2nc(-c3cccs3)no2)c(C)c1Br	Pol beta inh 35.5µM
CCC(c1ccc(O)c(O)c1)C(CC)c1ccc(O)c(O)c1 (configuration not stated)	Pol iota inh 18µM, Pol kappa inh 50µM, POLH inh 79µM (no result: L3MBTL1 inh, Pol beta inh)
CS(=O)(=O)Nc1cccc(-c2cn3c(n2)SCC3)c1	Pol iota inh inconclusive, Pol kappa inh 32µM (no result: L3MBTL1 inh)
O=C1NC(=Nc2ccc(O)cc2)S/C1=C/c1ccco1	Pol beta inh inconclusive (no result: L3MBTL1 inh)
CC1=CCC2C(=O)N(c3nc4ccccc4n3C)C(=O)C2C1 (configuration not stated)	Pol iota inh inconclusive, Pol beta inh 25.1µM, POLH inh inconclusive (no result: L3MBTL1 inh)
CCCC[n+]1ccn(-c2nc3ccccc3nc2[N-]S(=O)(=O)c2ccc(Br)cc2)c1	POLH inh inconclusive
Cc1ccc([C@H]2N[C@]3(CCCN(Cc4ccco4)C3=O)[C@H]3C(=O)N(C)C(=O)[C@@H]23)cc1	none (no result: Pol iota inh, L3MBTL1 inh, Pol kappa inh, Pol beta inh)
O=C(N/N=C/c1ccoc1)c1ccc(Br)cc1	Pol iota inh inconclusive, Pol beta inh 39.8µM (no result: L3MBTL1 inh)
CSc1cccc(NC(=O)C2CCCN(S(=O)(=O)c3ccc4c(c3)CCCN4C(C)=O)C2)c1 (configuration not stated)	none (no result: L3MBTL1 inh)
Cc1ccc(NNC(=O)c2sccc2Cl)c(C)c1	Pol iota inh inconclusive (no result: L3MBTL1 inh, Pol beta inh, POLH inh)
CCOc1ccc(C(=O)Nc2cccc(C(=O)O)c2)cc1Cl	none
C#Cc1ccc2c(c1)C(=O)N(C)Cc1c(C(=O)OCCCOC(=O)c3ncn4c3CN(C)C(=O)c3cc(C#C)ccc3-4)ncn1-2	none (no result: Pol iota inh, L3MBTL1 inh, Pol beta inh, POLH inh)
COc1ccccc1-c1cc2nc(C)cc(C)n2n1	Pol beta inh 89µM
Cc1ccc(NC(=O)C(Cc2ccccc2)NS(=O)(=O)c2cccc3nsnc23)c(C)c1 (configuration not stated)	none (no result: L3MBTL1 inh)
COC(=O)N1CCC2(CCCN(Cc3ccccc3)C2)CC1	none (no result: Pol iota inh, L3MBTL1 inh, Pol beta inh, POLH inh)
NC(=O)c1ccccc1NC(=O)/C=C/c1ccc(Cl)cc1	none
O=C(Nc1cccc(C(F)(F)F)c1)c1cc2ccc3cccnc3c2[nH]1	Pol iota inh inconclusive (no result: L3MBTL1 inh)
COc1cccc(NS(=O)(=O)c2ccc3[nH]cc(C(=O)NC4CCCCC4)c(=O)c3c2)c1	Pol iota inh inconclusive, Pol beta inh inconclusive, POLH inh 89.1µM (no result: L3MBTL1 inh)
C=CCNS(=O)(=O)c1cc2c3c(c1)CCN3C(=O)CC2	Pol iota inh 28µM, Pol kappa inh 79µM (no result: L3MBTL1 inh)
O=C1C=CC2=C3c4cc(O)c(O)cc4C[C@]3(O)COC2=C1	Pol kappa inh 7.08µM (no result: Pol iota inh, L3MBTL1 inh, Pol beta inh, POLH inh)
COc1ccc(-c2cc(C)no2)cc1S(=O)(=O)N1CC(C)Oc2ccccc21 (configuration not stated)	Pol iota inh inconclusive (no result: L3MBTL1 inh)
Nc1cc(Cl)ccc1N1C(=O)CCC1=O	none
CCn1c(O)c(N=NC(=O)CNC(=O)c2cccnc2)c2ccccc21	none (no result: Pol iota inh, L3MBTL1 inh, Pol kappa inh, Pol beta inh)
O=C1CCc2cc(S(=O)(=O)NCc3ccccc3)cc3c2N1CC3	none
COCC(=O)N1CCC2(CCN(Cc3ccc(C#N)cc3)CC2)CC1	none (no result: Pol iota inh, L3MBTL1 inh, Pol beta inh, POLH inh)
CC(C)Sc1oc(-c2ccco2)nc1S(=O)(=O)c1ccc(F)cc1	Pol iota inh inconclusive, Pol kappa inh inconclusive, Pol beta inh 28µM, POLH inh 71µM
CCCC1=Nc2cc(C(=O)NCc3ccccc3)ccc2Sc2ccccc21	Pol beta inh inconclusive (no result: L3MBTL1 inh)
Cc1sc2nc(CSC(C)C(=O)Nc3cc(S(C)(=O)=O)ccc3Cl)[nH]c(=O)c2c1C (configuration not stated)	Pol iota inh inconclusive, L3MBTL1 inh inconclusive, Pol kappa inh inconclusive, POLH inh 32µM (no result: Pol beta inh)
N#Cc1ccccc1-c1ccc2ncnc(NC3CC3)c2c1	none (no result: Pol iota inh, L3MBTL1 inh, Pol beta inh, POLH inh)
O=C(c1cccc(N2C(=O)C3CC=CCC3C2=O)c1)N1CCN(c2ccccc2)CC1 (configuration not stated)	Pol beta inh 45µM
COC(=O)C1=C(C)N(C(C)C)C(=O)C1(NC(=O)c1ccc(C(C)(C)C)cc1)C(F)(F)F (configuration not stated)	none (no result: L3MBTL1 inh)
Cc1nnc(N/N=C/c2cccc(OCc3ccc(Cl)c(Cl)c3)c2)n1N	Pol iota inh 6.31µM, POLH inh inconclusive
COc1cccc(NS(=O)(=O)c2ccc3[nH]cc(C(=O)NC4CC4)c(=O)c3c2)c1	none
CCOc1cc(/C=C(\C(=O)O)c2ccc(S(=O)(=O)N3CCCC3)s2)ccc1OC	none (no result: Pol beta inh)
Cc1cccc(Cn2ccn(Cc3ccc(Cl)cc3)c(=O)c2=O)c1	Pol beta inh 25µM (no result: L3MBTL1 inh)
Cc1nc(SCC(=O)c2ccccc2)c(C#N)c(-c2ccco2)c1C(=O)NCc1ccco1	Pol iota inh inconclusive, L3MBTL1 inh inconclusive, Pol kappa inh inconclusive, POLH inh 20µM
COc1ccc(CCCn2ncc3c2nc(N)n2nc(-c4ccco4)nc32)cc1	none (no result: Pol iota inh, L3MBTL1 inh, Pol beta inh, POLH inh)

High-throughput results (PubChem)
